Measured values published in PubChem BioAssay (NCI).
This is part of a sample that, as a whole, favours compounds with a hit. Of some 79,000 tested, about 15% had one in any assay. Cut-off read from the data, not from the text of the source: active = growth inhibition above about 70%; inactive = the rest. *1 amine or outer side, *2 acyl side, *3 side chain or, on linkers, in order; H or OH if unused. Where a SMILES comes first, the peptide text is derived from it. Bridges are numbered along the chain shown (N, C = ends). [ ]: non-standard residue; d: D form. The star is where a group is joined. ξ: configuration not given here. Fmoc = O=C(OCC1c2ccccc2-c2ccccc21)*; X9 = O=C(C(CCCCNO[*:3])N[*:1])[*:2]; ξW = NC(Cc1c[nH]c2ccccc12)C(=O)O; ξP = O=C(O)C1CCCN1

How the values were obtained:
[1] = NCI Yeast Anticancer Drug Screen. Data for the rad50 strain (AID 155);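 note: 0% = growth of vehicle-only cultures of the same strain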; conditions: S. cerevisiae rad50 strain growth inhibition; at 50.0 µM; hits give high values
Procedure, shortened: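 Inhibition values express reduced yeast growth in compound-treated cultures relative to vehicle-treated controls.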

[2] = NCI Yeast Anticancer Drug Screen. Data for the mec2-1 strain (AID 157); conditions: S. cerevisiae mec2-1 strain, at 50.0 µM, hits give high values
Procedure, shortened: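 Mutant yeast (mec2-1) grown with compound; growth inhibition relative to vehicle control reported.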

[3] = NCI Yeast Anticancer Drug Screen. Data for the sgs1 mgt1 strain (AID 161);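 note: 0% = growth of cultures given vehicle only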; conditions: S. cerevisiae sgs1 mgt1 strain, at 50.0 µM, hits give high values
Procedure, shortened: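 Percent growth inhibition was derived by comparing compound-exposed mutant yeast with vehicle-exposed cultures. The strain carries alterations in DNA damage repair.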

[4] = NCI Yeast Anticancer Drug Screen. Data for the cln2 rad14 strain (AID 165);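 note: 0% = growth equal to vehicle treated cultures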; conditions: S. cerevisiae cln2 rad14 strain, at 50.0 µM, hits give high values
Procedure, shortened: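 Readout is yeast growth inhibition versus vehicle-treated controls, using a strain with cln2 and rad14 alterations exposed to compound.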

[5] = NCI Yeast Anticancer Drug Screen. Data for the bub3 strain (AID 167); conditions: S. cerevisiae bub3 mutant strain, at 50.0 µM, hits give high values
Procedure, shortened: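 Steps: expose the mutant yeast strain to compound; grow alongside vehicle-treated cultures; measure growth; express inhibition against the vehicle cultures.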

[6] = NCI Yeast Anticancer Drug Screen. Data for the mlh1 rad18 strain (AID 175); conditions: S. cerevisiae mlh1 rad18 strain growth inhibition; at 50.0 µM; hits give high values
Procedure, shortened: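 Genetically defined yeast (DNA repair-deficient) exposed to compounds; growth inhibition determined relative to vehicle.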

Measured: growth inhibition

O=C(CN=Cc1ccccc1O)NCc1ccccn1
inactive: [1] -10.7% | [2] -5.9% | [3] 10.7% | [4] 10.1% | [5] -21.9% | [6] 21.3%

CC1(C)C(=O)/C=C\C(=O)C(C)(C)C(=O)/C=C\C(=O)C(C)(C)C2=CC=C(O2)C(C)(C)C(=O)/C=C\C1=O
inactive: [1] 14.9% | [2] 12.2% | [3] -2.4% | [4] 20.9% | [5] 7.9% | [6] 14.4%

CCSC(COC(C)=O)(SCC)C(OC(C)=O)C(OC(C)=O)C(COC(C)=O)OC(C)=O (stereo unspecified)
inactive: [1] 10.9% | [2] 6.55% | [3] -9% | [4] -6.3% | [5] -2.6% | [6] 14.4%

O=C(NCc1ccco1)Nc1ccccc1
inactive: [1] -5.8% | [2] -21.2% | [3] -11.7% | [4] -36% | [5] 7.1% | [6] -7.55%

CC(=O)OCC/C=C\CCCOC(C)=O
inactive: [1] 5.55% | [2] -2.7% | [3] -3% | [4] -1.75% | [5] 8.3% | [6] 3.65%

OC1CC2CCC(C1)N2c1ccccc1 (stereo unspecified)
inactive: [1] 2.35% | [2] 4.95% | [3] 16.6% | [4] -29.9% | [5] 19.1% | [6] 14.3%

COC(=O)c1ccc(C(=O)OC)c(O)c1O
inactive: [1] 11.3% | [2] 27.9% | [3] 8.85% | [4] -2.85% | [5] 12.8% | [6] 16.4%

CC(=O)OCC1OC(OC(C)=O)C(NC(=O)CN(Cc2ccccc2)S(C)(=O)=O)C(OC(C)=O)C1OC(C)=O (stereo unspecified)
inactive: [1] -8.6% | [2] 13.9% | [3] -16.1% | [4] -1.65% | [5] 0.35% | [6] -4.05%

O=C(O)c1cccc2c1C(=O)c1c(O)cccc1C2=O
inactive: [1] 35.9% | [2] 19.9% | [3] 42.4% | [4] 25.9% | [5] 13.2% | [6] 30.2%

O=[N+]([O-])c1ccc(OCCO)c([N+](=O)[O-])c1
inactive: [1] 6.75% | [2] -5.85% | [3] -22.4% | [4] -11.5% | [5] -0.15% | [6] 10%

COC(OC)c1cc(C(=O)O)c2ccccc2n1
inactive: [1] -9.45% | [2] -31.2% | [3] -9.85% | [4] -4.6% | [5] -22.2% | [6] -6.6%

Cc1occc1C(=S)Nc1ccc(Cl)c(OCC(=O)OC(C)(C)C)c1
inactive: [1] 49% | [2] 50.6% | [3] 49.2% | [4] 40.2% | [5] 46.6% | [6] 38.9%

Cc1c2oc3c(C)ccc(C(=O)NCCN4CCCC4)c3nc-2c(C(=O)NCCN2CCCC2)c(N)c1=O
inactive: [1] 64.5% | [2] 17.4% | [3] 5.9% | [4] 4.2% | [5] 3.6% | [6] 9.65%

CC(=O)NC(C)(CO)C(=O)O (stereo unspecified)
inactive: [1] 22.6% | [2] 12.7% | [3] 19.4% | [4] 13.4% | [5] 7.35% | [6] 14.1%

COc1cccc(/C=C2/C(=O)N(c3ccc([N+](=O)[O-])cc3)N=C2C)c1
inactive: [1] 34.5% | [2] 5.1% | [3] 37.9% | [4] 11.9% | [5] 14.3% | [6] 43.9%

NC(=O)CNC(=O)C1CCCN1C(=O)C1CCCCNOC(=O)CC[C@@H](NC(=O)OCC2c3ccccc3-c3ccccc32)C(=O)NC(Cc2c[nH]c3ccccc23)C(=O)N1 (stereo partly specified) (Fmoc-[dE][ξW][X9][ξP]G-NH2; ester 1-3)
inactive: [1] -10.2% | [2] -15.8% | [3] -6.55% | [4] 24.1% | [5] -16.2% | [6] -19.6%

Cc1ccc2c(=O)[nH]cnc2c1
inactive: [1] -10.4% | [2] -23.2% | [3] 4.45% | [4] -7.6% | [5] 2% | [6] -2.15%

CCCCCn1c(=O)c2cc3c(=O)n(CCCCC)c(=O)c3cc2c1=O
inactive: [1] 14.2% | [2] 7.3% | [3] 16.2% | [4] -52.6% | [5] 10% | [6] -5.6%

Clc1ccc(CSc2cnnc(SCc3ccc(Cl)cc3)c2SCc2ccc(Cl)cc2)cc1
inactive: [1] -11.4% | [2] 15.2% | [3] -10.9% | [4] -60% | [5] -3.75% | [6] -30.4%

S=C(N/N=C\c1ccccc1)Nc1ccccc1
inactive: [1] 6.65% | [2] -1.05% | [3] -8.2% | [4] 8.65% | [5] 10.8% | [6] 14.9%

FC1C2=C(SC1(F)F)C1CCC2C1 (stereo unspecified)
inactive: [1] 4.9% | [2] -2.2% | [3] 28.1% | [4] 17.9% | [5] -4.05% | [6] 12.9%
